Assay [1] can be described thus: Cell Viability - BJ (AID 421; calls by dose curve;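 also: potency is read from the fitted curve at half-maximal effect; cells exposed to compound for 40 hours at 37 °C before readout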). To be noted: BJ fibroblast viability, qHTS. In a few lines:
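Normal human BJ foreskin fibroblasts, 1500/well in complete medium, treated 40 hr at 37 °C. Cellular ATP by CellTiter-Glo luminescence; normalized to DMSO and 100 uM tamoxifen, AC50 from Hill fit.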
On the technique in general: qHTS replaces the single test concentration by a dilution series.

The nature of assay [2]: Cell Viability - Hek293 (AID 427;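 active = compounds whose dose-response curve shows a full or clear partial loss of cell viability, called from curve shape rather than a numeric limit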;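 also: potency is read from the fitted curve at half-maximal effect; cells exposed to compound for 40 hours at 37 °C before reading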). As to conditions: qHTS. In a few lines:
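HEK293 cells in complete medium were exposed to compound for 40 hr at 37 °C, then cellular ATP was read by CellTiter-Glo luminescence. Data were normalized to DMSO (basal) and 100 uM tamoxifen (100% inhibition), and AC50 came from Hill fits.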

Assay [3] can be described thus: Cell Viability - MRC5 (AID 434; calls by dose curve;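 also: potency is read from the fitted curve at half-maximal effect; potency reflects cytotoxicity seen as loss of intracellular ATP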). To be noted: MRC5 lung fibroblast viability, qHTS. In outline:
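Decrease in intracellular ATP, quantified by luciferase light output, reflects compound toxicity toward MRC5 cells exposed for 40 hr in complete culture medium. Concentration-response curves, scaled between DMSO and 100 uM tamoxifen, gave AC50 values.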

The nature of assay [4]: Cell Viability - SK-N-SH (AID 435; calls by dose curve;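 also: potency is read from the fitted curve at half-maximal effect; compound exposure lasted 40 h at 37 °C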). To be noted: SK-N-SH neuroblastoma cell viability qHTS. In a few lines:
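CellTiter-Glo ATP luminescence, 20 min RT read; cells pre-plated 5 hr, compound 40 hr at 37 °C, 1500 cells/well, complete medium. Normalized DMSO = 0, 100 uM tamoxifen = 100% inhibition; Hill-fit AC50.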

Assay [5] can be described thus: Cell Viability - N2a (AID 540). Also: nearly all actives have a fitted effect of over 45% in size. Also: potency is read from the fitted curve at half-maximal effect.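 As to activity change, negative = cytotoxicity: plate controls were DMSO alone for no effect and tamoxifen control for full effect.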 As to conditions: N2a mouse neuroblastoma cell viability; activity change, negative = cytotoxicity: at 92.2 µM (top of the series). In outline:
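CellTiter-Glo ATP luminescence, read 20 min after reagent at room temperature, reported viability following 40 h compound treatment at 37 °C. N2a mouse neuroblastoma cells seeded 1500/well; Hill equation gave AC50.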

Assay [6] in a line: Cell Viability - NIH 3T3 (AID 541). Also: nearly all actives have a fitted effect of over 25% in size. Also: potency is read from the fitted curve at half-maximal effect.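 As to activity change, negative = cytotoxicity: plate controls were DMSO alone for no effect and tamoxifen positive control for full effect.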 As to conditions: NIH 3T3 cell viability, qHTS; activity change, negative = cytotoxicity: at 92.2 µM (top of the series). In outline:
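Intracellular ATP (CellTiter-Glo luminescence, 20 min at room temperature) measured after 40 hr compound exposure at 37 °C of 1000 NIH 3T3 mouse fibroblasts/well in complete medium; AC50 derived by Hill-equation modelling of qHTS concentration-response curves.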

The nature of assay [7]: Cell Viability - Renal Proximal Tubule (AID 545). Also: nearly all actives have a fitted effect of over 40% in size. Also: potency is read from the fitted curve at half-maximal effect.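 As to activity change, negative = cytotoxicity: 0% = DMSO only and -100% = 100 µM tamoxifen.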 As to conditions: renal proximal tubule cells viability; activity change, negative = cytotoxicity: at 91.7 µM (top of the series) unless noted. In outline:
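Rat kidney proximal tubule cells, freshly isolated; 1000 cells/well, 5 hr settle, compound 40 hr 37 °C. CellTiter-Glo 20 min RT, luminescence read. AC50 by standard Hill fit.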

Assay [8] is described as follows: Cell Viability - Mesenchymal (AID 546).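 Also: cells exposed to compound for 40 hours before reading.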 Also: potency is read from the fitted curve at half-maximal effect.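 As to activity change, negative = cytotoxicity: 0% = DMSO only and -100% = 100 µM tamoxifen.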 As to conditions: mesenchymal cells viability, qHTS; activity change, negative = cytotoxicity: at 91.7 µM (top of the series). In outline: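 In this qHTS cytotoxicity format, glomerulus-derived human mesenchymal kidney cells received compound for 40 hr, then luciferase-based ATP quantitation. Concentration-response data were fitted with the Hill equation.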

Assay [9] can be described thus: Cellular Toxicity (caspase-3) Renal Proximal Tubule (AID 667).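 Also: cells exposed to compound for 16 hours at 37 °C before detection; 0% = DMSO basal and 100% = 10 µM staurosporine.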 As to conditions: renal proximal tubule cells; at 91.7 µM (top of the series) unless noted. In outline: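 Luminescent caspase 3/7 signal from peptide-aminoluciferin cleavage measures apoptosis in freshly isolated rat kidney proximal tubule cells after 16 h compound exposure. Concentration-response data are normalized to DMSO and 10 uM staurosporine, and AC50 values come from Hill equation fits.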

Assay [10] in a line: MultiTox-Fluor Cytotoxicity Assay - LYMP1-002 - Live Cells (AID 955). Also: potency is read from the fitted curve at half-maximal effect. As to conditions: LYMP1-002 lymphoblastoid live-cell protease fluorescence viability; series mostly up to 46.1 µM. In outline: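 After 16 h compound exposure at 37 C, live LYMP1-002 lymphoblastoid cells (2500/well) were quantified by cleavage of cell-permeant GF-AFC substrate, read at 405/510 nm after 60 min. Concentration-response fitted with Hill equation for AC50.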

Assay [11] can be described thus: MultiTox-Fluor Cytotoxicity Assay - LYMP1-003 - Live Cells (AID 962). Also: potency is read from the fitted curve at half-maximal effect. As to conditions: LYMP1-003 lymphoblastoid cells, MultiTox-Fluor live-cell protease fluorescence; series mostly up to 92.2 µM. In outline: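 Live-cell protease activity (GF-AFC substrate, 405/510 nm, 60 min at room temperature) after 16 h, 37 C compound exposure of human lymphoblastoid LYMP1-003 cells; concentration-response fitted to the Hill equation for AC50.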

Assay [12] can be described thus: Cell Viability - LYMP2-008 (AID 980). Also: nearly all actives have a fitted effect of over 60% in size. Also: potency is read from the fitted curve at half-maximal effect. As to activity change, negative = cytotoxicity: % is scaled to controls: 0 for no effect and ±100 for the full control effect. As to conditions: LYMP2-008 lymphoblastoid cell viability, qHTS; series mostly up to 92.2 µM. In outline:
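Cytotoxicity determined from ATP-dependent luciferase luminescence (CellTiter-Glo) following 24 h compound exposure of human lymphoblastoid LYMP2-008 cells at 37 C. Concentration-response data fitted to the Hill equation to give AC50.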

Assay [13] in a line: qHTS assay for environmental chemicals that activate the Aryl hydrocarbon Receptor (AhR) signaling pathway (AID 651777). Also: nearly all actives have a fitted effect of over 15% in size. Also: potency is read from the fitted curve at half-maximal effect. As to activation: % of control where 0% means no effect. To be noted: 1A2-DRE human hepatoma cells, luciferase, 24 h; activation: active compounds read high. In a few lines:
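Following a 24 hr incubation with test chemicals at 37 C and 5% CO2, 1A2-DRE human hepatoma cells received One-Glo reagent; after 30 min at room temperature, luciferase output reflected CYP1A2 induction via AhR.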

Assay [14] is described as follows: qHTS assay for small molecule agonists of the antioxidant response element (ARE) signaling pathway measured by Nrf2-dependant transcriptional activity - cell viability counter screen (AID 720653; active = well fitted curve in the direction sought with a large enough effect in the repeat runs; an effect the other way counts as inactive or inconclusive; also: potency is read from the fitted curve at half-maximal effect; as to max response: % is scaled to controls: 0 for no effect and ±100 for the full control effect). As to conditions: ARE-bla HepG2 viability, CellTiter-Glo ATP luminescence, 16 h; max response: active compounds read low. In outline: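 ARE-bla HepG2 cells (2,000/well) rested 5 hrs at 37C/5% CO2, then exposed to compounds in DMSO for 16 hrs. Viability was read in the same wells as intracellular ATP by luminescence, 30 min at room temperature after reagent addition.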

Unmarked numbers belong to inactive results. Inconclusive results are not listed. Active and inactive are the calls of the source. Unless noted, calls follow the shape of the dose curve; as a rule, active = well fitted curve in the direction sought with a large enough effect; inconclusive = small, poorly fitted or top-dose-only effect, or another doubt; inactive = no such curve, though single readings can be large; an effect the other way counts as inactive or inconclusive. Bounds are passed on as bounds.

Regarding `CN(C)c1ccc(N=O)cc1`, the Potency in [1] was over 92 µM; in assay [2], 47.4 µM (active); in assay [3], 42.1 µM (active); in assay [4], 7.28 µM (active); in assay [5], 31.6 µM (active); in assay [6], 12.6 µM (active). The Potency was 15.8 µM (active) in assay [7]; 31.6 µM (active) in assay [8]; 5.01 µM (active) in [10]; 6.31 µM (active) in assay [11]; 1.26 µM (active) in assay [12]; 70.8 µM (active) in assay [13]. Also, the caspase-3 activation in assay [9] was -9.93%.
Regarding `CC(=O)[O-].CC(=O)[O-].O.O.[Cd+2]`, the Potency in assay [1] was over 92 µM; in [3] it was over 92 µM; in assay [7] it was 25.1 µM [primary cells of rat origin] (active); in assay [12], 50.1 µM (active); in assay [14] it was 10 µM (active). Moreover, the activity change, negative = cytotoxicity in assay [5] was -111% (active); in assay [6] it was -127% (active). The caspase-3 activation in assay [9] is -14.3% [at 91.7 µM, primary cells freshly taken from rat, solvent-only wells 0%, staurosporine 100%]. Also, the Potency result in assay [10] and in [11] was “inactive” each time. Further, the activation in assay [13] is 1.94%.
For the molecule `O=C(O)C1C(C(=O)O)C2(Cl)C(Cl)=C(Cl)C1(Cl)C2(Cl)Cl` (stereo not given), the Potency in assay [1], in assay [2], in assay [3] and in [4] was over 92 µM each time. In addition, the activity change, negative = cytotoxicity in assay [5] is 14.3%. In addition, the Potency entry in assay [6], in assay [7], in assay [8], in assay [10], in [11] and in assay [12] was “inactive” each time. Moreover, the caspase-3 activation in assay [9] is -21% [at 91.7 µM, primary cells freshly taken from rat, solvent-only wells 0%, staurosporine 100%]. The activation in assay [13] is 0.623%. Moreover, in [14], the max response is 5.57%.
On to `Nc1ccccc1C(=O)OCCc1ccccc1`, for which the Potency in assay [1] is over 92 µM; in assay [2], over 92 µM; in assay [3], over 92 µM; in assay [4], over 92 µM; in assay [13], 44.7 µM (active). The activity change, negative = cytotoxicity in assay [5] is -14.5%. Besides, the Potency result in assay [8], in [10], in assay [11] and in assay [12] was “inactive” throughout. For the same molecule, the caspase-3 activation in assay [9] is -20.4%. Moreover, the max response in assay [14] was 0.51%.
`O=[N+]([O-])C(Br)Br`: the Potency was over 92 µM in assay [2], 31.6 µM (active) in assay [6] and 12.6 µM (active) in [12]. For the same molecule, the activity change, negative = cytotoxicity in [5] was -119% (active). Also, the Potency result in assay [7], in assay [10] and in assay [11] was “inactive” throughout. Further, the caspase-3 activation in [9] is 2.88%. Also, the activation in assay [13] is 1.61%. The max response in [14] is -11.4%.
